High-throughput results deposited in PubChem BioAssay by Broad Institute.
A selection: hits, their analogues and other compounds. The true share with any hit is near 6.7%.
Pf Dd2 inh – P. falciparum Dd2 growth inhibitors, primary screen, SYBR Green fluorescence, single dose replicates | 72 h; active compounds read low | activity change, % at 10 µM | 2.3% of 94,000 active | AID 1159554, 2015; in the data active = activity change below about -80%; inconclusive = no clear call, values can overlap the other calls
C diff growth – C. difficile growth inhibitors, primary screen, HTS. 0.25% of 86,000 active. AID 1259249, 2017. growth activity, negative = inhibition, % at 16 µg/mL (by protocol). Clostridium difficile clinical isolate growth, OD600, 24 h; active compounds read low;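 active = mean growth activity at or below -80% and every replicate also at or below -80%; inconclusive = mean at or below -80% but some replicate above -80%; inactive = mean growth activity above -80%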;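 note: 0% = DMSO wells and -100% = levofloxacin 16 µg/mL wells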
T cruzi growth-1 – T. cruzi intracellular proliferation inhibitors, primary screen, cell-based, beta-gal Tulahuen parasites, NIH3T3 host, luminescence | T. cruzi beta-gal in NIH3T3, GalScreen luminescence, 90 h | inhibition, % at 8.34 µM | 5.9% of 77,000 active | AID 624255, 2012;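 active = mean inhibition above about 93%, with at least 55% of replicates each passing it, limit read from the data, passing the limit was not always enough; inconclusive = only one of those two conditions holds; inactive = neither condition holds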
T cruzi growth-2 – T. cruzi intracellular proliferation inhibitors, confirmation, cell-based, NIH3T3 host, beta-gal parasite, luminescence, cherry-pick. 72% of 5,600 active. inhibition, % at 8.35 µM. T. cruzi beta-gal in NIH3T3, GalScreen luminescence, 90 h. shares compounds with T cruzi growth-1;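 active = mean replicate inhibition above about 95% and at least 55% of replicates individually reaching it, limit read from the data; inconclusive = only one of the two criteria is met; inactive = neither criterion is met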
T cruzi growth-3 – inhibitors of intracellular T. cruzi replication, confirmation, NIH3T3 host cells, beta-gal parasites, cherry-pick, set 2; shares compounds with T cruzi growth-1; T. cruzi beta-gal in NIH3T3, GalScreen luminescence, 90 h; inhibition, % at 2.09 µM; 21% of 5,600 active; AID 651740, 2012;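 active = mean inhibition above about 95%, with at least 55% of replicates also reaching it, limit read from the data; inconclusive = meets just one of the two conditions; inactive = meets neither condition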;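 note: plate controls were neutral control median for no effect and positive control median for full effect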
NIH3T3 tox – cytotoxicity in mouse NIH/3T3 fibroblasts, confirmation, cytotoxicity control for T. cruzi proliferation inhibitor project, cell-based, cherry-pick, single point | shares compounds with T cruzi growth-1 | NIH/3T3 viability, CellTiter-Glo ATP luminescence, 90 h | cytotoxicity (signal decrease), % at 8.35 µM | 14% of 5,600 active;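 active = mean signal decrease across replicates above about 35% based on untreated-well scatter, with enough replicates individually passing, limit read from the data; inconclusive = no rule stated though some were filed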;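 note: 0% = median of neutral control wells and 100% = median of positive control wells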
NIH3T3 tox 2 – NIH/3T3 fibroblast cytotoxicity, confirmation, cytotoxicity control, cell-based, cherry-pick, single point, set 2. 56% of 5,600 active. inhibition, % at 24.9 µM. shares compounds with T cruzi growth-1. NIH/3T3 viability, CellTiter-Glo ATP luminescence, 90 h. AID 651744, 2012;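 active = mean loss of cell viability signal at or above a set limit, and enough replicates individually reaching it; inconclusive = meets only the mean limit or only the replicate share; inactive = meets neither condition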;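 note: 0% = median of neutral control wells and 100% = median of positive control wells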
The depositor's hits bear a star; ! = not active in a repeat.

`COc1ccc(NC(=O)N[C@@H]2CC[C@@H](CCNC(=O)Cc3ccncc3)O[C@H]2CO)cc1` gave Pf Dd2 inh 0 and C diff growth -13.
Screening Cc1ccc(-c2ccc3c(c2)O[C@@H](CN(C)C)[C@@H](C)CN([C@@H](C)CO)S3(=O)=O)cc1 returned Pf Dd2 inh -28, C diff growth 1 and T cruzi growth-1 13.
Screening CC(C)CC#Cc1ccc2c(c1)O[C@@H](CN(C)C(=O)c1ccccc1)[C@H](C)CN([C@H](C)CO)S2(=O)=O returned Pf Dd2 inh -75 and C diff growth 22.
C[C@@H]1CCCCO[C@@H](CN(C)Cc2ccc(C(F)(F)F)cc2)[C@H](C)CN([C@H](C)CO)C(=O)c2cc(NC(=O)Nc3cccc4ccccc34)ccc2O1 was read as Pf Dd2 inh -4, C diff growth 6, T cruzi growth-1 inconclusive, T cruzi growth-2 105*, T cruzi growth-3 115*, NIH3T3 tox 30 and NIH3T3 tox 2 14.
For C[C@@H]1CN([C@@H](C)CO)S(=O)(=O)c2ccc(-c3ccncc3)cc2O[C@H]1CN(C)Cc1ccccc1 the results were Pf Dd2 inh -76, C diff growth -4, T cruzi growth-1 inconclusive, T cruzi growth-2 92, T cruzi growth-3 99*, NIH3T3 tox 76* and NIH3T3 tox 2 96*.
For COCC(=O)Nc1ccc2c(c1)C(=O)N(C)C[C@H](OC)[C@H](C)CN(C(=O)CC1CC1)[C@@H](C)CO2 the results were Pf Dd2 inh -19 and T cruzi growth-1 -2.
`COc1ccc2c3c([nH]c2c1)[C@H](CO)N(S(C)(=O)=O)CC31CCN(C(=O)c2ccncc2)CC1` gave Pf Dd2 inh -59 and C diff growth 2.
Screening C[C@@H]1CCCCO[C@@H](CN(C)Cc2ccc(Cl)c(Cl)c2)[C@H](C)CN([C@H](C)CO)C(=O)c2cc(NC(=O)CCC(F)(F)F)ccc2O1 returned Pf Dd2 inh -88*, C diff growth -12, T cruzi growth-1 inconclusive, T cruzi growth-2 92, T cruzi growth-3 104*, NIH3T3 tox -3 and NIH3T3 tox 2 103*.
C[C@@H]1CN([C@@H](C)CO)C(=O)c2cc(Br)cnc2O[C@H]1CN(C)C(=O)C1CCOCC1 was read as Pf Dd2 inh 50, C diff growth 3 and T cruzi growth-1 -21.
`C[C@@H]1CN([C@@H](C)CO)S(=O)(=O)c2ccc(C#Cc3ccccc3F)cc2O[C@@H]1CN(C)C(=O)Cc1ccccc1` gave Pf Dd2 inh -51, C diff growth 2, T cruzi growth-1 120*, T cruzi growth-2 102*, T cruzi growth-3 99*, NIH3T3 tox 32 and NIH3T3 tox 2 78*.
`N#Cc1ccc(-c2ccc3c(c2)[C@H]2[C@H](CCN2C(=O)c2ccccc2F)[C@H](CO)N3)cc1` gave Pf Dd2 inh -7, C diff growth 2 and T cruzi growth-1 88.
For C[C@@H]1CN([C@@H](C)CO)C(=O)c2cc(NC(=O)Cc3cn(C)c4ccccc34)ccc2O[C@H]1CN(C)Cc1ccc(Cl)c(Cl)c1 the results were Pf Dd2 inh -43, T cruzi growth-1 inconclusive, T cruzi growth-2 105*, T cruzi growth-3 54, NIH3T3 tox 13 and NIH3T3 tox 2 6.
For C[C@H]1CCCCO[C@H](CN(C)S(=O)(=O)c2ccccc2)[C@@H](C)CN([C@@H](C)CO)C(=O)c2cc(NS(=O)(=O)c3cccs3)ccc2O1 the results were C diff growth -2 and T cruzi growth-1 61.
Screening CCCC#Cc1ccc2c(c1)O[C@H](CN(C)C(=O)COC)[C@@H](C)CN([C@@H](C)CO)S2(=O)=O returned Pf Dd2 inh -21, C diff growth -3 and T cruzi growth-1 3.
For Cc1noc(C)c1S(=O)(=O)N(C)C[C@H]1OCCCC[C@H](C)Oc2ccc(NC(=O)Nc3ccccc3)cc2C(=O)N([C@@H](C)CO)C[C@@H]1C the results were Pf Dd2 inh inconclusive and C diff growth 5.
C[C@@H]1CN([C@H](C)CO)C(=O)Cc2cc(NC(=O)CCCCCC(=O)Nc3ccccc3N)ccc2O[C@H]1CN(C)Cc1ccccc1 was read as Pf Dd2 inh -53, C diff growth -12 and T cruzi growth-1 21.
C[C@H]1CN([C@@H](C)CO)C(=O)c2cc(-c3cccnc3)cnc2O[C@H]1CN(C)C(=O)C1CCC1 was read as Pf Dd2 inh 35, C diff growth -1 and T cruzi growth-1 28.
C[C@@H]1CCCCO[C@@H](CN(C)Cc2ccc(C(F)(F)F)cc2)[C@H](C)CN([C@H](C)CO)C(=O)c2cc(NC(=O)C3CCCCC3)ccc2O1 was read as Pf Dd2 inh -50, C diff growth -1, T cruzi growth-1 118*, T cruzi growth-2 89, T cruzi growth-3 104*, NIH3T3 tox 22 and NIH3T3 tox 2 17.
For CC(C)CC#Cc1cnc2c(c1)C(=O)N([C@H](C)CO)C[C@@H](C)[C@H](CN(C)C(=O)C1CCOCC1)O2 the results were Pf Dd2 inh 24, C diff growth -2 and T cruzi growth-1 -1.
CN(C)C(=O)C[C@H]1CC[C@@H]2[C@H](COC[C@H](O)CN2CC2CCOCC2)O1 was read as Pf Dd2 inh 6 and T cruzi growth-1 19.
`CO[C@H]1CN(C)C(=O)c2cc(NC(=O)c3cnccn3)ccc2OC[C@H](C)N(CC2CC2)C[C@H]1C` gave Pf Dd2 inh 6 and C diff growth -1.
Screening C[C@@H]1CCCCO[C@H](CN(C)C(=O)Nc2ccc(F)cc2)[C@H](C)CN([C@@H](C)CO)C(=O)c2cc(NC(=O)Nc3cccc4ccccc34)ccc2O1 returned Pf Dd2 inh -39, C diff growth -5, T cruzi growth-1 102*, T cruzi growth-2 110*, T cruzi growth-3 81, NIH3T3 tox -20 and NIH3T3 tox 2 -5.
Screening COc1cccc(-c2ccc3c(c2)[C@@H]2[C@@H](CCN2S(=O)(=O)c2cccc(OC)c2)[C@@H](CO)N3)c1 returned Pf Dd2 inh -6, C diff growth 0 and T cruzi growth-1 1.
For COc1cccc(NC(=O)N(C)C[C@@H]2Oc3ncc(C#Cc4ccc(F)cc4)cc3C(=O)N([C@@H](C)CO)C[C@@H]2C)c1 the results were Pf Dd2 inh -27, C diff growth 15 and T cruzi growth-1 97.
Screening OC[C@@H]1[C@H](c2ccc(C#CC3(O)CCCC3)cc2)[C@H]2CN(Cc3cccnc3)CCCCN12 returned Pf Dd2 inh -8, C diff growth 0, T cruzi growth-1 120*, T cruzi growth-2 107*, T cruzi growth-3 92, NIH3T3 tox 31 and NIH3T3 tox 2 32*.
